Experimental data from PubChem BioAssay (NCATS).
Results filed as inconclusive are left out. Active and inactive are the calls of the source. Unless noted, calls come from the whole dose curve; as a rule, active = well fitted curve in the direction sought with a large enough effect; inconclusive = small, poorly fitted or top-dose-only effect, or another doubt; inactive = no such curve, though single readings can be large; an effect the other way counts as inactive or inconclusive.

Legend:
[1] = Counterscreen for APE1 Inhibitors: Fluorescent Dye Displacement Validation Assay (AID 1707);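 note: plate controls were ThO with dsDNA and no compound for no effect and ThO without dsDNA for full effect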
Method in brief: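 Endpoint fluorescence read at 480 nm excitation / 540 nm emission; DNA-binding compounds lower signal by displacing 250 nM Thiazole Orange from 50 nM dsDNA containing a tetrahydrofuran abasic site, Tris-HCl pH7.5 buffer with NaCl and MgCl2.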

[2] = molecular target: Endonuclease 4 (Escherichia coli (strain K12)) (UniProt P0A6C1); assay: Counterscreen for APE1 Inhibitors: qHTS Validation Assay for Inhibitors of Endonuclease IV (AID 1708); note: % is set by controls: 0 for no effect and ±100 for the full control effect
Method in brief: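 Incision of a double-stranded 50 nM TAMRA/BHQ-2 abasic substrate was followed kinetically (525/598 nm, reads every 60 s) after 15 min enzyme–compound preincubation with 2 nM EndoIV in pH 7.5 Tris buffer with MgCl2, DTT and Tween-20; concentration-response format.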

[3] = qHTS for differential inhibitors of proliferation of Plasmodium falciparum line 7G8 (AID 1815);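 note: parasite growth measured after three days of incubation; plate controls were vehicle wells for no effect and reference inhibitor wells for full effect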
[4] = qHTS for differential inhibitors of proliferation of Plasmodium falciparum line 3D7 (AID 1876);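 note: parasite growth measured after three days of culture; 0% = vehicle wells and -100% = reference inhibitor wells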
[5] = qHTS for differential inhibitors of proliferation of Plasmodium falciparum line D10 (AID 1877);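 note: parasites grown with compound for 72 h before DNA staining; plate controls were vehicle wells for no effect and reference inhibitor wells for full effect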
[6] = qHTS for differential inhibitors of proliferation of Plasmodium falciparum line Dd2 (AID 1882); details: Potency: Plasmodium falciparum Dd2 proliferation inhibition;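 note: series mostly up to about 29 µM; plate controls were DMSO vehicle for no effect and 0.29 µM artemisinin for full effect; nearly all actives have a fitted effect of over 65% in size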
Method in brief: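 SYBR Green DNA fluorescence (ex 485, em 535 nm) after overnight lysis quantifies parasite growth; compound exposure lasted 72 h at 37 C on infected red cells at 2.5% hematocrit, 0.3% parasitemia (final). Artemisinin 0.29 uM and vehicle wells define normalization.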

[7] = qHTS for differential inhibitors of proliferation of Plasmodium falciparum line HB3 (AID 1886); details: Potency: Plasmodium falciparum HB3 proliferation inhibition;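 note: parasites grown with compound for 72 h before SYBR Green readout; plate controls were vehicle for no effect and reference inhibitor for full effect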
[8] = qHTS Assay for Modulators of Human Peripheral Myelin Protein 22 (PMP22) Expression/Activity (AID 1967; active = well fitted curve in the direction sought with a large enough effect in the signal ratio; the % refers to the signal ratio;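 note: 0% = untreated cells and 100% end not stated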)
Method in brief: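 Luminescence ratio of Pmp22 promoter-driven green luciferase to EF-alpha-driven red luciferase, in engineered mouse MSC80 Schwann cells, served as read-out. Compounds were incubated 24h; untreated cells defined 0% Activity; curves were classified by r2, magnitude and activity.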

[9] = molecular target: ATP-dependent DNA helicase Q1 (Homo sapiens) (UniProt P46063); assay: qHTS Validation Assay for Inhibitors of RecQ-Like Dna Helicase 1 (RECQ1) (AID 2353);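 note: plate controls were DMSO vehicle for no effect and enzyme-free control for full effect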
ATP-dependent DNA helicase Q1 (Homo sapiens), sequence (P46063 whole entry, looked up): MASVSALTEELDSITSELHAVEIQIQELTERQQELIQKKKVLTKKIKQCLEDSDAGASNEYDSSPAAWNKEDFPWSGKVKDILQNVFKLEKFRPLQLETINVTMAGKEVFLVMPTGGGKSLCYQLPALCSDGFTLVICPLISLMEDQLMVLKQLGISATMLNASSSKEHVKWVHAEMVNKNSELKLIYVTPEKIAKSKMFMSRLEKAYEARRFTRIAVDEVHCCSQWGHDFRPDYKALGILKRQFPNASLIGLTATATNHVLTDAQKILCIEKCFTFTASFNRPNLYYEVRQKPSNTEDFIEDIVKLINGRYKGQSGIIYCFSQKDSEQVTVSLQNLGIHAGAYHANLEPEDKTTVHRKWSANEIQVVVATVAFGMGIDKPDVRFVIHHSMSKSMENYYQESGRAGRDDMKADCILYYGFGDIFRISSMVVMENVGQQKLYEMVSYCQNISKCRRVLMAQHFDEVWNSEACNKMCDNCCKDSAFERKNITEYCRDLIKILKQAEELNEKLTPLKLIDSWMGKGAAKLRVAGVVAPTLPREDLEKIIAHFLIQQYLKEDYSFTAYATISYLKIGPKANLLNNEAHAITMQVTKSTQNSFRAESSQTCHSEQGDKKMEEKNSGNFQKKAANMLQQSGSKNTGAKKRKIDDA
Method in brief: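 RECQ1T1 50 nM; forked duplex (20 bp + 30-nt ss tails) 200 nM, ATP 2 mM final; pH 8.0, 2 mM MgCl2, 2.5 ug/ml poly(dI-dC); 15 min compound preincubation; discontinuous kinetic read over 2 h at RT.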

[10] = molecular target: RecQ-like DNA helicase BLM (Homo sapiens) (UniProt P54132); assay: qHTS Validation Assay for Inhibitors of Bloom's syndrome helicase (BLM) (AID 2364);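 note: plate controls were DMSO vehicle for no effect and enzyme-free control for full effect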
RecQ-like DNA helicase BLM (Homo sapiens), sequence (P54132 whole entry, looked up): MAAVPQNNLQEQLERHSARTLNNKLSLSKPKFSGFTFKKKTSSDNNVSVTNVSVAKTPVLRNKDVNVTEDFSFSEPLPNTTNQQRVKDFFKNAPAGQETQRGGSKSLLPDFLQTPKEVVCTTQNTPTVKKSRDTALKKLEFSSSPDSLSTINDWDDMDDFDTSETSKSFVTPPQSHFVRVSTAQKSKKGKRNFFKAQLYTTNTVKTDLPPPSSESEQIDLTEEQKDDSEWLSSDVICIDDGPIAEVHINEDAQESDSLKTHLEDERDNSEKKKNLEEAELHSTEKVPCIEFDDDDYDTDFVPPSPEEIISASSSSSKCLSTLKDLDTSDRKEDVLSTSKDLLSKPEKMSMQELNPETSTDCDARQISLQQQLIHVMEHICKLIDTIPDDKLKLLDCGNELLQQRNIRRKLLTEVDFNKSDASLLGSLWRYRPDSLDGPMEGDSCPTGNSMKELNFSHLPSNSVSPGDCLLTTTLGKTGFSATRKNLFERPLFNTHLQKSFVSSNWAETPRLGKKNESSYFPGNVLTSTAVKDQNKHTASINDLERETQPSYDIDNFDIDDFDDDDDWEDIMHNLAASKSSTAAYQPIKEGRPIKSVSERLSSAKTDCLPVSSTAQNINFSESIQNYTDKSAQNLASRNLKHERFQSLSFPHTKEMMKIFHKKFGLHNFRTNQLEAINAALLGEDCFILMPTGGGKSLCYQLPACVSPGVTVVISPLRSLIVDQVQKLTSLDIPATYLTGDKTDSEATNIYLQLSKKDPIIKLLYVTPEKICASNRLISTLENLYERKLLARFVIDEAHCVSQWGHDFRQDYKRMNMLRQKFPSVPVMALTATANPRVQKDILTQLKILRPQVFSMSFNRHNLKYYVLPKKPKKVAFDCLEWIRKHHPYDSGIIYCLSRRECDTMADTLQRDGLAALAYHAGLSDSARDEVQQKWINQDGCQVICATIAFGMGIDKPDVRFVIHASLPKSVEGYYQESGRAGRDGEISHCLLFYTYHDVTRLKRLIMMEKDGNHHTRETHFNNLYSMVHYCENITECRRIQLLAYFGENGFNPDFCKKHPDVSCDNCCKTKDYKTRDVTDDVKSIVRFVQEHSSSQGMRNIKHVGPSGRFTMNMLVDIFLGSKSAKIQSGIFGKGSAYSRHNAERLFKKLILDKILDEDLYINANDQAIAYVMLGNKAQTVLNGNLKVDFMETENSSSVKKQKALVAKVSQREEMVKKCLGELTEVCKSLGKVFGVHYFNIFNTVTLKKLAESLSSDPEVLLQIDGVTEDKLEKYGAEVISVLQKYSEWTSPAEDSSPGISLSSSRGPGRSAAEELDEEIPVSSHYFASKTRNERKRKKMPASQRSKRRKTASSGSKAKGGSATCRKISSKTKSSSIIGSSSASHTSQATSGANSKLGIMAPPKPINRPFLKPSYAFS
Method in brief: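 Forked 20-bp duplex substrate (200 nM, TAMRA/BHQ-2) plus 2 mM ATP added after 15 min compound preincubation with 50 nM enzyme, pH 8.0, poly(dI-dC) 2.5 ug/ml. Strand separation followed by fluorescence (525/598 nm) over 2 h, normalized to enzyme-free and DMSO controls.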

[11] = Validation screen for small molecules that induce DNA re-replication in MCF 10A normal breast cells (AID 463097); note: 0% is about no effect; nearly all actives have a fitted effect of over 60% in size
Method in brief: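 Image-based qHTS: normal breast cells are incubated with compound for 48 hr, stained with Hoechst, and scanned for total nuclear fluorescence. Compounds raising the fraction of nuclei with elevated DNA content count as re-replication inducers.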

[12] = Quantitative high throughput screen for delayed death inhibitors of the malarial parasite plastid, 96 hour incubation (AID 488745);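 note: luciferase-expressing P. falciparum in erythrocytes at 2% hematocrit and 0.1% parasitemia; series mostly up to about 29 µM; % is set by controls: 0 for no effect and ±100 for the full control effect; nearly all actives have a fitted effect of over 70% in size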
Method in brief: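 Readout is firefly luciferase luminescence from an integrated reporter in P. falciparum; lower signal marks inhibited growth. Cultures at 2% hematocrit and 0.1% parasitemia were treated with compound across two generations (96 h, 37 C, 5% CO2).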

[13] = molecular target: M-phase phosphoprotein 8 (Homo sapiens) (UniProt Q99549); assay: qHTS Validation Assay for Inhibitors for MPP8 Chromodomain Interactions with Methylated Histone Tails (AID 488949);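 note: 50 nM MPP8 with 50 nM peptide preformed then compounds added for 30 min; AlphaScreen signal from MPP8 chromodomain bound to biotinylated H3K9me3 peptide; top concentration of the series differs between compounds; % is set by controls: 0 for no effect and ±100 for the full control effect; nearly all actives have a fitted effect of over 55% in size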
M-phase phosphoprotein 8 (Homo sapiens), sequence (Q99549 whole entry, looked up): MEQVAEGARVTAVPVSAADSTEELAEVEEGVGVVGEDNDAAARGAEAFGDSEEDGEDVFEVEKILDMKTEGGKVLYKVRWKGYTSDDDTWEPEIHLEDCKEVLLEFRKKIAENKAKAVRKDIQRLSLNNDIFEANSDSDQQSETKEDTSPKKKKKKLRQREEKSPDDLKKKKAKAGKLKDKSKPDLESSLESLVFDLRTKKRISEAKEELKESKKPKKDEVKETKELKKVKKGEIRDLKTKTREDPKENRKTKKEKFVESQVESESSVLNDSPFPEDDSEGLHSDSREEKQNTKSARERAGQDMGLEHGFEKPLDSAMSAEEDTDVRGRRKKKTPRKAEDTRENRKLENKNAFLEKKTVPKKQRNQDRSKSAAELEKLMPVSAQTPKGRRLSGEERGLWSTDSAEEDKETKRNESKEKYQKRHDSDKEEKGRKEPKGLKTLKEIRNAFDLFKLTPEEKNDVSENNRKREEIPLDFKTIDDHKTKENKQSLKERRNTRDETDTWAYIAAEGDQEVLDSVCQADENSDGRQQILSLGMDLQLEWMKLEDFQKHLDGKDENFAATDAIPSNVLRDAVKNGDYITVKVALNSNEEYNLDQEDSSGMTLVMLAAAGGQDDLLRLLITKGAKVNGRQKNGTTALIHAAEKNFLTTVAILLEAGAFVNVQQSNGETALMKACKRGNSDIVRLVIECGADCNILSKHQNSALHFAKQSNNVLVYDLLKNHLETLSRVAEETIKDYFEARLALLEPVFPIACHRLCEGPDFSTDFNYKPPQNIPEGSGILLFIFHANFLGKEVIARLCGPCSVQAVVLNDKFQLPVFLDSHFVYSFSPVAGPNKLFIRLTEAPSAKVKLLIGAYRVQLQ
Method in brief: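 50 nM MPP8 + 50 nM b-H3K9me3 peptide, PBS pH 7.4/0.01% Tween-20, 30 min RT; + cpd 30 min RT; + AlphaScreen donor/Ni-chelate acceptor beads 10 ug/mL final, 30 min dark; luminescence read.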

[14] = molecular target: Thyrotropin receptor (Homo sapiens) (UniProt P16473); assay: qHTS Assay for Antagonists of the Thyroid Stimulating Hormone Receptor (AID 488980); note: series mostly up to about 58 µM; 0% is about no effect
Thyrotropin receptor (Homo sapiens), sequence (P16473 whole entry, looked up): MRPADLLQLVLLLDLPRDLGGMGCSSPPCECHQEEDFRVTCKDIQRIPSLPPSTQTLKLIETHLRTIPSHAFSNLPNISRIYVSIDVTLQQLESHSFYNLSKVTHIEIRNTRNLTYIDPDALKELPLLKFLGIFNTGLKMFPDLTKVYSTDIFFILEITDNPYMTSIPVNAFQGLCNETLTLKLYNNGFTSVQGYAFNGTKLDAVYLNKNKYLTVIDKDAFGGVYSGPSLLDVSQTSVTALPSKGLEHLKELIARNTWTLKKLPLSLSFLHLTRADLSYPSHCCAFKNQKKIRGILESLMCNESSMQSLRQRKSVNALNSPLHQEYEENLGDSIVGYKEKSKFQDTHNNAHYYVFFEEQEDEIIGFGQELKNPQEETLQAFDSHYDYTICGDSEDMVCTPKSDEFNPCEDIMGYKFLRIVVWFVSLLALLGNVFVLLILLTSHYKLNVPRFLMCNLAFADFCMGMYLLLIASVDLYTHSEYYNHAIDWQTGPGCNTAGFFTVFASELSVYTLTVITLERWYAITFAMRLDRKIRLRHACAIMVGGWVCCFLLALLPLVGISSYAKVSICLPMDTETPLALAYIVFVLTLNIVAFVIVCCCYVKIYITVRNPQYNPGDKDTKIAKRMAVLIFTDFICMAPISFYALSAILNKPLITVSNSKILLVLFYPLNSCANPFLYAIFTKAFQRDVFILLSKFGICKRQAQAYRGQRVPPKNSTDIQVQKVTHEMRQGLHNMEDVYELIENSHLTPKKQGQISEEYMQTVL
Method in brief: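 Readout is cAMP by HTRF competition between cellular cAMP and cAMP-d2 for a cryptate-labelled antibody. Antagonism was assessed in TSHR-transfected HEK293 cells stimulated with 4 nM TSH (EC80, final) in the presence of RO 20-1724.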

[15] = molecular target: Thyrotropin-releasing hormone receptor (Homo sapiens) (UniProt P34981); assay: qHTS for Small Molecule Agonists and Allosteric Enhancers of Human TRH Receptor: Validation Screen for Agonists (AID 493127;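 active = calcium activation more than 3 SD above the typical response in the agonist read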;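 note: intracellular calcium rise by fluo-8 fluorescence before TRH EC20 addition; 0% is about no effect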); details: TRH receptor agonist cell assay; at 2 µM; active compounds read high
Thyrotropin-releasing hormone receptor (Homo sapiens), sequence (P34981 whole entry, looked up): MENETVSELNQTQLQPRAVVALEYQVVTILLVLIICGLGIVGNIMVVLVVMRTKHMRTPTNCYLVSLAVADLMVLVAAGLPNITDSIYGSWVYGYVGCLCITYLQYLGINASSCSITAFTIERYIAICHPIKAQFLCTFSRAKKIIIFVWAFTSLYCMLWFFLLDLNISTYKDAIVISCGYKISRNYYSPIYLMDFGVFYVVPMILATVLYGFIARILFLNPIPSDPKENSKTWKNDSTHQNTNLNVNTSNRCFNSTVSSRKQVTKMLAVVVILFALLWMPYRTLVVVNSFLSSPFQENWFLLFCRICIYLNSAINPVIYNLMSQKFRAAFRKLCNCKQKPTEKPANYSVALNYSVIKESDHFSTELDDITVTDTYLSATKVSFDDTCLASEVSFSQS
Method in brief: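 Compounds are added by online pintool to dye-loaded TRHR cells while fluorescence is recorded every second. A rise in calcium signal during the agonist read marks activation; a later 10 nM TRH addition (EC20) serves the separate enhancer mode.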

[16] = molecular target: Galactokinase (Homo sapiens) (UniProt P51570); assay: qHTS Validation Assay for Inhibitors of Human Galactokinase (GALK) (AID 493189); note: 0% is about no effect
Galactokinase (Homo sapiens), sequence (P51570 whole entry, looked up): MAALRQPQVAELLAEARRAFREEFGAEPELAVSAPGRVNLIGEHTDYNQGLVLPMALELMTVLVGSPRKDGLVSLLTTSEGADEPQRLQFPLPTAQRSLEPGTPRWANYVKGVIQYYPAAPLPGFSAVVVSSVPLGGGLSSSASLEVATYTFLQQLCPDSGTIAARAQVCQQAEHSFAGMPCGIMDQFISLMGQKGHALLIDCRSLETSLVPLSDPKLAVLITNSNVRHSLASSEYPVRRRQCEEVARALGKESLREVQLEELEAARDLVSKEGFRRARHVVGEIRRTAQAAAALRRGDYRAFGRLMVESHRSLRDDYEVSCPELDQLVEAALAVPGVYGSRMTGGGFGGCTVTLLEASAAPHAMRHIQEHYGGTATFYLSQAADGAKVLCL
Method in brief: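 5 nM GALK / 100 uM galactose / 35 uM ATP, 20 mM HEPES pH8.0, 5 mM MgCl2, 60 mM NaCl, 1 mM DTT, 0.01% BSA (final). RT 1 h; Kinase-Glo Plus luminescence.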

[17] = Validation screen for small molecules that induce DNA re-replication in SW480 colon adenocarcinoma cells (AID 504364); note: 0% is about no effect
Method in brief: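 Image-based qHTS: compounds were incubated with SW480 cells for 48 hr, nuclei stained with Hoechst, and per-nucleus fluorescence intensity scanned to flag cells with excess DNA content.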

[18] = molecular target: DNA dC->dU-editing enzyme APOBEC-3G (Homo sapiens) (UniProt Q9HC16); assay: qHTS for inhibitors of Vif-A3G interactions: Validation (AID 588379); note: 0% is about no effect
DNA dC->dU-editing enzyme APOBEC-3G (Homo sapiens), sequence (Q9HC16 whole entry, looked up): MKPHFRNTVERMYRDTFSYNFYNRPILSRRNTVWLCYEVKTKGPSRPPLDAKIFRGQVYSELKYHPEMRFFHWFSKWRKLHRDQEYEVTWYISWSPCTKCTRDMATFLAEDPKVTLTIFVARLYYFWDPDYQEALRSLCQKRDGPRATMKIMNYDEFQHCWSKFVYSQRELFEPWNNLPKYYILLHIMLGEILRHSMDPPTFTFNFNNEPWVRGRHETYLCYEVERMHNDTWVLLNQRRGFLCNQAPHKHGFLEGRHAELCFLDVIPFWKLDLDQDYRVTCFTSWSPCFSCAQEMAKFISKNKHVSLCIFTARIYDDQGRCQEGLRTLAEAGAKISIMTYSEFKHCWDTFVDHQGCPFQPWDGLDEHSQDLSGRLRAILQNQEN
Method in brief: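 Yellow fluorescence (Ex 488, Em 500-530) of Vif-coexpressing HeLa A3G-eYFP cells, scanned by Acumen cytometer, reports blocked A3G degradation. Cells plated at 700/well overnight at 37 deg C before compound addition, then a further overnight compound incubation at 37 deg C.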

[19] = molecular target: Voltage-gated inwardly rectifying potassium channel KCNH2 (Homo sapiens) (UniProt Q12809); assay: qHTS Assay for Small Molecule Inhibitors of the Human hERG Channel Activity (AID 588834);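 note: top concentration of the series differs between compounds; % is set by controls: 0 for no effect and ±100 for the full control effect; lower thallium flux fluorescence means stronger hERG block; nearly all actives have a fitted effect of over 50% in size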
Method in brief: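 Step 1: BacMam hERG transduction of U2OS, 4 hrs RT. Step 2: overnight 37 °C, plate 2000 cells/well, 4 hr. Step 3: FluxOR load, compound 10 min, stimulate, read fluorescence.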

[20] = system: Zika virus NS2B-NS3 protease; assay: Primary screen GU AMC qHTS for Zika virus inhibitors (AID 1347154);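 note: 0% = no-inhibitor control and -100% = no-enzyme control; nearly all actives have a fitted effect of over 70% in size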
Method in brief: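 Fluorogenic AMC-substrate cleavage by noncovalent NS2B-NS3 protease complex (25 nM, pH 8.0 Tris buffer with Tween 20) followed for 15 minutes at room temperature (~20% conversion). Percent inhibition from ex340/em450 signal change, fitted by 4-parameter Hill equation.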

[21] = Primary qHTS for small molecule stabilizers of the endoplasmic reticulum resident proteome: Secreted ER Calcium Modulated Protein (SERCaMP) assay (AID 1508630); note: % is set by controls: 0 for no effect and ±100 for the full control effect
Method in brief: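 The SH-SY5Y reporter protocol was run at 3 concentrations up to 38.3 uM (primary) or 11 concentrations (follow-up): 16 h compound, 100 nM thapsigargin for 4 h, then extracellular luciferase luminescence.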

CC(N)=NCc1cccc(CN)c1
inactive: Potency [1] | Potency [2] | Potency [3] | Potency [4] | Potency [5] | Potency [6] | Potency [7] | outcome [8] | Potency [9] | Potency [10] | Potency [11] | Potency [12] | Potency [13] | outcome [14] | activation [15] -0.25% | outcome [16] | outcome [17] | Potency [18] | Potency [19] | Potency [20] | Potency [21]
